Lamin A splicing: LMNA splicing modulation | Potency, µM (highest dose often 46.1 µM), for the others: at the highest dose ratio change, negative = inhibition, most hits filed as inhibitors | HeLa LMNA splicing GFP/RFP minigene ratio, 48 h | 200,000 compounds, 0.01% hits | AID 1487; active = well fitted inhibition curve with a large enough effect in the signal ratio, with a control signal flat, not every such curve was filed as active; inconclusive = small, poorly fitted or top-dose-only effect, or effect the other way, or a change in a side signal; the % refers to the signal ratio; also: % is scaled to controls: 0 for no effect and ±100 for the full control effect
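Read-out is the ratio of GFP to DsRed2 object intensity, acquired by 488 nm laser-scanning cytometry on HeLa lamin A-EGFP minigene reporter cells. Compound incubation 48 hrs at 37 °C in Opti-MEM with 2% FBS; DMSO 0.5% final.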
HPGD inh: inhibitors of human 15-hydroxyprostaglandin dehydrogenase (HPGD). Potency, µM, for inactives: at the top dose activity change, negative = inhibition, actives largely listed as inhibitors. P15428. 150,000 compounds, 4.3% hits. purified HPGD, NADH fluorescence kinetic, PGE2 substrate; active = well fitted inhibition curve with a large enough effect, not every such curve was filed as active; inconclusive = small, poorly fitted or top-dose-only effect, or another doubt; inactive = no such curve, though single readings can be large or run the other way; also: % is scaled to controls: 0 for no effect and ±100 for the full control effect
Target sequence (P15428 whole entry, looked up): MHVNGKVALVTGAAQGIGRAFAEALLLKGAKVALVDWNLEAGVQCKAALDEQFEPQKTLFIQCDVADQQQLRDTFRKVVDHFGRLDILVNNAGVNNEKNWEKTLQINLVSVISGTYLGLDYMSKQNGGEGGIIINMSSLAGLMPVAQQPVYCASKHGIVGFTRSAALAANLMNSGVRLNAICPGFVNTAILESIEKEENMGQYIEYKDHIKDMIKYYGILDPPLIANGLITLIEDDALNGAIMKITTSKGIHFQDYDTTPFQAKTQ
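NADH formation kinetics: reaction with 30 uM PGE2 and 1 mM NAD+ (final), 20 nM enzyme, Tris-HCl pH 8 with Tween 20, after 15 min compound preincubation at room temperature. Fluorescence change, last versus first of five reads.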
HttQ103 aggreg: reduces HttQ103-GFP aggregates in PC12 cells; PC12 HttQ103-GFP aggregates, Acumen cytometry, 40 h; Potency, µM (doses to about 46.1 µM), without a hit: at the top dose activity change, negative = inhibition, hits mostly inhibitors; 220,000 compounds, 1.1% hits; AID 1688; also: % is scaled to controls: 0 for no effect and ±100 for the full control effect; nearly all actives have a fitted effect of over 60% in size
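Steps: seed 1500 PC12 HTTQ103-GFP cells/well; add tebufenozide, 100 nM final; add compound titration; add ATPLite reagent; quantify GFP aggregates by laser scanning cytometry.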
ALDH1A1 inh: inhibitors of human aldehyde dehydrogenase 1A1; Purified ALDH1A1, NADH fluorescence, propionaldehyde substrate; Potency, µM (series often up to 75.3 µM), inactives show at the highest dose activity, negative = inhibition, hits mostly inhibitors; 220,000 compounds, 7.3% hits; AID 1030; active = well fitted inhibition curve with a large enough effect, not every such curve was filed as active; inconclusive = small, poorly fitted or top-dose-only effect, or another doubt; inactive = no such curve, though single readings can be large or run the other way;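 also: plate controls were no enzyme wells and a reference inhibitor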
HTT ATP protect: Huntington cell model cytoprotection by ATP luminescence; PC12 HTT-Q103 induced, cytoprotection, ATP luminescence, 40 h; Potency, µM (highest dose often 56.4 µM), for the others: cytoprotection (ATP increase), usual class: activators; 230,000 compounds, 0.14% hits; also: % of control where 0% means no effect; nearly all actives have a fitted effect of over 45% in size
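ATP quantification (ATPlite) reports survival of PC12 cells in which tebufenozide, 100 nM final, switches on Htt exon 1 with 103 glutamines linked to GFP; compounds are titrated.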
* marks the source's active call; other numbers are inactive results; ? = inconclusive; / = no result given; ! = not confirmed by another sample; [ ] = dose if it differs, or a comment. A selection: hits, their analogues and other compounds. The true share with any hit is near 8.8%. Unless noted, calls follow the shape of the dose curve; as a rule, active = well fitted curve in the direction sought with a large enough effect; inconclusive = small, poorly fitted or top-dose-only effect, or another doubt; inactive = no such curve, though single readings can be large; an effect the other way counts as inactive or inconclusive. Potency is read from the fitted curve at half-maximal effect.

SMILES | Lamin A splicing | HPGD inh | HttQ103 aggreg | ALDH1A1 inh | HTT ATP protect
Cc1nnc(SCC(=O)Nc2cccc(S(=O)(=O)N(C)c3ccccc3)c2)s1 | ? | 0.022µM* | -8% | -2% | 21%[10 µM]
CC(=O)N1CCN(C(=O)CSc2nc3c(cnn3-c3ccccc3)c(=O)[nH]2)CC1 | -1% | ? | 21% | 25µM* | 3%
CCOC(=O)C1=C(C)OC(N)=C(C#N)C1c1ccc(C)s1 (stereo not given) | ? | / | -3% | 22µM* | -17%
CCn1c(SCC(=O)N/N=C/C(C)=C/c2ccco2)nnc1-c1ccccc1 | 0% | -13% | -4% | 20µM* | -17%
CCOC(=O)c1c(N)sc2c1CCS(=O)(=O)C2 | 8% | 40µM* | 1% | 28µM* | -1%
COC(=O)C1C(=O)c2c([nH]c(C(=O)OC3CCCC3C)c2C)CC1C (stereo not given) | -15% | -5% | ? | 13µM* | -13%[10 µM]
O=C(c1ccco1)N1CCN(C/C=C/c2ccccc2)CC1 | -3% | / | 20% | ? | -12%
CC1CCCC(C)N1C(=O)c1cc(-c2ccc(Cl)c(Cl)c2)on1 (stereo not given) | 10% | 18µM* | -28% | -19% | -20%
O=C(Cn1c(=O)oc2cc(S(=O)(=O)N3CCCC3)ccc21)NCc1ccccn1 | -8% | -6% | -4% | 18µM* | -6%
Cc1c(C(=O)N2CCOCC2)oc2ccc(S(=O)(=O)N3CCCCCC3)cc12 | ? | -16% | 16% | -3% | -17%
COCCn1c(C)cc(C(=O)COc2ccc(C)nc2[N+](=O)[O-])c1C | / | / | 33% | 10µM* | -15%
Cc1nc(N2CCN(C(=O)c3ccco3)CC2)c2c3c(sc2n1)CCC3 | ? | 28µM* | -26% | ? | -7%
CC1C/C(=C/c2ccco2)C(=O)/C(=C/c2ccco2)C1 (stereo not given) | ? | -17% | ? | 14µM* | /
O=C(NCCc1nc2ccccc2[nH]1)c1ccc([N+](=O)[O-])cc1 | / | / | -6%[9.22 µM] | 5% | -2%[10 µM]
O=C(/C(=C/c1ccccc1)c1ccccc1)N1CCCCC1 | -5%[0.0737 µM] | 0.71µM* | 12% | 4% | -9%
COc1ccc(-n2cc(-c3ccccc3)nc2SCC(=O)Nc2ccccc2)cc1Cl | -4%[46 µM] | / | / | / | /
NC(=O)c1sc2cc(C(F)(F)F)cnc2c1-c1cccs1 | 12% | 4% | -3% | 2% | 12%
CC(=O)c1sc(NC(=O)COc2ccc(Cl)cc2Cl)nc1C | / | / | 20%[9.22 µM] | 11µM* | -12%
S=C(c1c[nH]c2ccccc12)N1CCOCC1 | ? | / | 4%[9.22 µM] | 20µM* | -3%[10 µM]
O=C(c1ccc(COc2ccc(Cl)cc2)cc1)N1CCCCC1 | 5%[46 µM] | / | 5%[9.22 µM] | 28µM* | -4%
CC(C(=O)OCC(=O)c1ccccc1)N1C(=O)C2C3CCC(C3)C2C1=O (stereo not given) | -1%[46 µM] | / | -8% | -1% | 5%
CC1(c2ccccc2)CC(c2ccccc2)=Nc2ccccc2N1 (stereo not given) | / | / | 16%[9.22 µM] | / | 28%[10 µM]
O=C1OC(/C(=C\Nc2ccc(F)cc2F)[N+](=O)[O-])c2ccccc21 (stereo not given) | / | / | ? | ? | -45%
Cc1cc(C(F)(F)F)nc(SCC(=O)NC2=NC(=O)C(C)S2)n1 (stereo not given) | -7% | -27% | 25% | ? | 26%[10 µM]
CCN(CC)S(=O)(=O)c1ccc2c(c1)nc(CCC(=O)OCC(=O)Nc1cc(OC)cc(OC)c1)n2C | 3% | -7% | 4% | ? | 35%[10 µM]
SMILES | Lamin A splicing | HPGD inh | HttQ103 aggreg | ALDH1A1 inh | HTT ATP protect
Cc1ccc(-n2nnc(-c3nccs3)n2)cc1 | / | / | 1%[9.22 µM] | -8% | -77%[10 µM]
CC[C@H](C)C(=O)O[C@H]1C[C@H](O)C=C2C=C[C@H](C)[C@H](CC[C@@H](O)C[C@@H](O)CC(=O)O)[C@H]21 | / | -4% | / | 7% | -15%
COc1ccc(OC)c(NC(=O)CSc2nnc(C)n2Cc2ccccc2)c1 | -5% | -11% | 11% | 18µM* | 9%
COc1cccc2cc(-c3csc(-c4ccc(Cl)cc4)n3)c(=O)oc12 | -3%[46 µM] | / | / | / | /
CN1CCN(C(CNC(=O)C(=O)Nc2cccc(Cl)c2)c2ccc3c(c2)OCO3)CC1 (stereo not given) | 18%[46 µM] | / | / | / | /
COCCNC(C(=O)Nc1ccc([N+](=O)[O-])cc1Br)c1ccccc1 (stereo not given) | ? | -16% | 2% | 13µM* | -14%[10 µM]
Cc1ccc(/C=N/NC(=O)CSc2nnc(-c3ccccc3)n2-c2ccc(Cl)cc2)o1 | 19% | -1% | 16% | ? | 10%[10 µM]
COc1ccc(N2CC(NC(=O)c3ccc(S(=O)(=O)N4CCCCC4)cc3)CC2=O)cc1OC (stereo not given) | 17%[46 µM] | / | / | / | /
Cc1ccccc1OCCC(=O)OCC(=O)Nc1cc(S(=O)(=O)N2CCOCC2)ccc1Cl | -5%[46 µM] | / | 1% | 2.5µM* | -3%
CS(=O)(=O)Nc1ccc(C(=O)Nc2ccc(S(=O)(=O)N3CCCC3)cc2)cc1 | -15%[9.22 µM] | / | 7% | 25µM* | -32%
CCN(CC)CCOC(=O)C1(c2ccc([N+](=O)[O-])cc2)CCCC1 | ? | -1% | / | -6% | 0.32µM*!
CC1CCN(c2c(NCC3CCC(C(=O)NCc4ccccc4)CC3)c(=O)c2=O)CC1 (stereo not given) | -5% | 18µM* | 17% | 9% | /
COc1ccccc1/C=C/C(=O)NC(=S)Nc1ccc(S(=O)(=O)N(C)c2ccccc2)cc1 | 0% | -22% | 14% | 28µM* | -16%
COc1ccc(NC(=O)C2CCN(c3nnnn3-c3ccccc3)CC2)cc1 | -9% | -8% | 13% | 13µM* | -2%
CCCc1nnc(SCc2ccc(OCC)cc2)n1N | -8% | 28µM* | ? | -1% | -90%[10 µM]
Cc1ccc(NC(=O)Cn2c(=S)[nH]c3ccccc32)cc1 | / | / | -15% | 10µM* | 0%
Cc1cccc(Nc2n[nH]c(=S)s2)c1C | 10% | 10µM* | 22% | 3.5µM* | -20%
COc1ccccc1-n1c(SCC(=O)N2CCCCC2)nc2cccnc21 | 2% | ? | 7% | ? | -16%
CCC1(C)C(Nc2c(C)cccc2C)=NC(=S)N1c1ccc(NC(C)=O)cc1 (stereo not given) | 0% | / | -1% | 3% | 15%[10 µM]
CCC(=O)N1CC2(CC(c3cccc([N+](=O)[O-])c3)=NO2)C[C@H]1C(=O)NCC(N)=O (stereo not given in full) | 16% | -14% | 24% | 2% | 0%
CCOC(=O)c1c(NC(=O)C(C)Sc2cn(C)c3ccccc23)sc2c1CCC2 (stereo not given) | 9% | -12% | 4% | 25µM* | /
